# Laboratory results from PubChem BioAssay.
# Activity calls are given as the source filed them.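 Rule for the calls: active = viability loss from added drug above about 55%, and viability with drug at most 40%, in both replicates (limit read from the data, passing the limit was not always enough); inconclusive = both conditions met in only one replicate; inactive = neither replicate meets both conditions.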
# Assay: reversal of MRP1-mediated doxorubicin resistance, pilot screen, H69AR cells, doxorubicin co-treatment (AID 601)
# Conditions: H69AR cells + 2 uM doxorubicin, CellTiter-Glo, 72 h; at 10 µM; stronger effect = higher value
row,Compound,differential viability (reversal)
1,O=C(CSc1nnc2ccccn12)c1ccccc1,14.1% (inactive)
2,Cc1ccccc1Cn1ccc(NC(=O)c2onc(C)c2Cl)n1,16.8% (inactive)
3,CN(CCCNC(=O)c1cn(C)c2ccc(S(=O)(=O)N(C)C)cc2c1=O)c1ccccc1,17.1% (inactive)
4,NC(=O)CN1C(=O)C(O)(CC(=O)c2ccccc2O)c2ccccc21 (stereo not given),-5.2% (inactive)
5,CC(C)CCN(C)C1CCN(S(=O)(=O)c2ccc(F)cc2)CC1,-10.5% (inactive)
6,COc1ccc(C(C)N2CC34C=CC(O3)C(C(=O)OCC(C)C)C4C2=O)cc1 (stereo not given),3.22% (inactive)
7,COc1ccc(Cl)cc1S(=O)(=O)N1CCN(c2ccc(F)cc2)CC1,-11.6% (inactive)
8,Cc1sc2nc(SCC(=O)NCCO)n(C)c(=O)c2c1C,-6.7% (inactive)
9,CC(=O)NCCc1nc2ccccc2[nH]1,-1% (inactive)
10,CCN1C(=O)c2cccc3c(NC(=O)c4ccc(S(=O)(=O)N(C)C)cc4)ccc1c23,-3.87% (inactive)
11,Cc1nc2ccccc2c2oc(C(=O)N3CCN(C(=O)c4ccco4)CC3)cc12,-0.275% (inactive)
12,c1ccc(Cn2nnc3c(N4CCCCCC4)ncnc32)cc1,-13.9% (inactive)
13,COC(=O)c1cn(C(=O)c2ccc(Br)o2)c2ccccc12,-1.34% (inactive)
14,CS(=O)(=O)Nc1ccccc1C(=O)O,2.55% (inactive)
15,Cn1cccc1Cc1nnc(SCC(=O)NCC2CCCO2)n1-c1ccc(F)cc1 (stereo not given),0.18% (inactive)
16,Cc1ccc(Cn2c(=O)c3ccccc3n3c(CCC(=O)O)nnc23)cc1,7.02% (inactive)
17,COc1ccc(OCCSc2nc3ccccc3n2CC(=O)O)cc1,2.5% (inactive)
18,CCCCSc1nc2c(cnn2-c2ccc(F)cc2)c(=O)[nH]1,-10.8% (inactive)
19,CCOc1ccc(NC(=O)C(C)Sc2nnc(C)n2C)cc1 (stereo not given),2.75% (inactive)
20,CCOc1ccc2[nH]c(C)cc(=O)c2c1,18.7% (inactive)
21,Cc1nc2ccccc2c2oc(C(=O)N3CCC(N4CCCCC4)CC3)cc12,9.3% (inactive)
22,O=C(O)c1ccc2c(c1)C(=O)N(c1ccc(Cl)cn1)C2=O,-0.91% (inactive)
23,COc1cccc(-c2nc(CS(=O)(=O)CC(=O)NCc3ccc(Cl)cc3)c(C)o2)c1,10.1% (inactive)
24,COc1ccc(C(NC(=O)c2ccco2)c2ccc(OC)c(OC)c2)cc1 (stereo not given),15.1% (inactive)
25,CCOC(=O)N1CCC(NC(=O)CN2C(=O)CCSc3ccccc32)CC1,-3.45% (inactive)
